Experimental data published in PubChem BioAssay.
Where “and” joins values, the source holds several entries; their conditions need not be identical. Equal entries are not always repeated. Values without a mark were called inactive. No rule for the calls is given here.

What follows are molecules tested against L-lactate dehydrogenase (Plasmodium falciparum (isolate CDC / Honduras)) (UniProt Q27743) (assay: PfLDH activity inhibition – cell lysate, 3D7 strain, counter-screen for P. falciparum growth inhibition project (AID 2304;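 also: 0% = vehicle and 100% = reference inhibitor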)). Details: P. falciparum 3D7 crude extract, LDH APAD/NBT absorbance; at 2 µM; stronger effect = higher value.
L-lactate dehydrogenase (Plasmodium falciparum (isolate CDC / Honduras)), sequence (Q27743 whole entry, looked up): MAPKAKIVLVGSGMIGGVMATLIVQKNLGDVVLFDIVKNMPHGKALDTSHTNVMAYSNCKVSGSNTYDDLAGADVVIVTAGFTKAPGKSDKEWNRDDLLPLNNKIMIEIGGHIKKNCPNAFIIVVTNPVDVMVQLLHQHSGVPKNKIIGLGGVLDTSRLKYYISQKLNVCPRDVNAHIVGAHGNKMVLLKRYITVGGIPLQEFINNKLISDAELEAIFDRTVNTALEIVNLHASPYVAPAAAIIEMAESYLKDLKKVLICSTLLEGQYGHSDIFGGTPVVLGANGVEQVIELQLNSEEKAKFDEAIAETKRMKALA
Molecule `COc1ccc2nc(C)cc(NN=Cc3ccccc3Cl)c2c1` has an inhibition of 5%.
`COc1ccccc1NC(=O)c1cc(C(=O)c2cc(Cl)ccc2O)cn(-c2ccccc2OC)c1=O` gave an inhibition of 7%.
Molecule `CCc1c(C)nc2nc(Cc3cccc(F)c3)nn2c1N1CCN(c2ccccn2)CC1` has an inhibition of -1%.
`COc1ccc(NC(=O)NC2CCN(CCCOc3ccnc4cc(Cl)ccc34)C2)cc1OC` (stereo not given) was tested, and the inhibition was 1%.
Molecule `CN1CCCN(Cc2ccc(-c3cccc(NC(=O)c4ccc(F)cc4)c3)cc2)CC1` has an inhibition of 1%.
Molecule `Cc1cc(NCC2CCN(CC3CCCCC3)C2)nc(Nc2ccc(Br)cc2)n1` (stereo not given) has an inhibition of 0%.
Molecule `Cc1cccc2[nH]c(-c3ccc(-c4cccc(NC(=O)NCc5cccc(F)c5)c4)cc3)nc12` has an inhibition of 6%.
In the case of `CCOC(=O)C(C)(C)Oc1ccc(C(=C2CC(C)(C)CC(C)(C)C2)c2ccc(O)cc2)cc1`, the inhibition is reported as 1%.
In the case of `CN(C)CCCN(C)C(=O)c1cc2cc(-c3ccccc3)ccc2n1S(=O)(=O)c1ccccc1`, the inhibition is reported as -1%.
`CCN(CC)c1cc(C)c2cc(NC(=O)c3cc(=O)c4ccccc4o3)ccc2n1` gave an inhibition of 1%.
In the case of `COc1ccc(Cl)cc1N1CCN(CCCNC(=O)c2ccc(-c3nc4cc5ccccc5cc4[nH]3)c(F)c2)CC1`, the inhibition is reported as -3%.
Molecule `O=S(=O)(NCCN1CCCC1)c1cccc(-c2ccccc2CNC2Cc3ccccc3C2)c1` has an inhibition of -3%.
`CCCC(C)NC(=O)C(N)Cc1cccc(I)c1` (stereo not given) showed an inhibition of 0%.
Work on `CCCCCCCCNc1c2ccc(Cl)cc2nc2ccc(OC)cc12` yielded an inhibition of -3%.
Work on `CN1CCC(C(=O)Nc2cccc(-c3ccc(-c4nc5ccc(C(F)(F)F)cc5[nH]4)s3)c2)CC1` yielded an inhibition of 0%.
`Cc1cc(NCCC(=O)NCCc2ccccc2)nc(NCCc2ccc(F)cc2)n1` gave an inhibition of -1%.
In the case of `CCCC(C)Nc1nc(C)cc(N[C@@H](CC(C)C)C(=O)NCCOc2ccccc2)n1` (stereo not given in full), the inhibition is reported as 1%.
`CN(C)CCNC(=O)N1CCCN(c2ncnc3cc(-c4ccccc4)sc23)CC1` gave an inhibition of 5%.
Molecule `CC(=O)Nc1cccc(C(=O)Nc2cccc(-c3cccc(-c4nc5ccccc5[nH]4)c3)c2)c1` has an inhibition of -5%.
`CC(CN(C)C)C(=O)Nc1ccc(-c2cccc(-c3nc4ccccc4[nH]3)c2)cc1` (stereo not given) gave an inhibition of 4%.
Molecule `O=C(/C=C/c1ccc(Cl)c(Cl)c1)NCCCCCN1CCC(NC(=O)Nc2ccccc2Cl)CC1` has an inhibition of 3%.
`CCc1cc2c(N)nc(N)nc2nc1-c1ccccc1` showed an inhibition of 6%.
For `CC(C)CNCc1cccc(-c2cccc(CNCCCN3CCN(C)CC3)c2)c1`, the inhibition was 1%.
For `Clc1ccc2c(NCCNc3ccnc4cc(Cl)ccc34)ccnc2c1`, the inhibition was -6%.
`CC(C)(C)c1ccc(NC(=O)c2cccc(CN3CCCN(Cc4ccc(F)cc4)CC3)c2)cc1` showed an inhibition of 0%.
Molecule `COc1ccc(CNCc2ccc(F)cc2)cc1-c1ccc(OC)c(S(=O)(=O)NCCN2CCCC2)c1` has an inhibition of 5%.
`NC1=NC(c2ccccc2)(c2ccccc2)C(=O)N1CC1CCC1` was tested, and the inhibition was 3%.
With `O=C1C(c2ccccc2)=C(Nc2cc(Cl)cc(Cl)c2)c2ccccc21` the inhibition was -3%.
Molecule `Cc1cc(C2CCN(CCCCNC(=O)c3ccc(NC(=O)c4ccc(Cl)cc4)cc3)CC2)c(C)cc1OCc1cccnc1` has an inhibition of 0%.
With `C=C[C@H]1CN(CCCCCCC)CC[C@H]1CCN(C)c1ccnc2ccc(OC)cc12` the inhibition was -1%.
Molecule `COc1ccc(CN(C)CCCSc2ccc(NC(=O)c3cccc4c(=O)cc(-c5ccccc5)[nH]c34)cc2)cc1OC` has an inhibition of -6%.
With `CC(=O)N1N=C(c2ccc(Cl)cc2)Sc2c1nc(C1CCCCC1)n2C(C)=O` the inhibition was -1%.
With `OC(CNc1ccnc(Nc2cccc(Cl)c2)n1)c1cccc(C(F)(F)F)c1` (stereo not given) the inhibition was 4%.
With `CCc1cc(I)c2c(c1)C(NCCCNc1cc(=O)c3ccccc3[nH]1)CCN2` (stereo not given) the inhibition was -1%.
`O=C1C(c2ccccc2)=C(Nc2ccc(Cl)cc2)c2ccccc21` was tested, and the inhibition was -2%.
Molecule `Cc1cc(CNCCCCCCCNCc2cccc([N+](=O)[O-])c2)ccc1O` has an inhibition of -1%.
`Cc1[nH]c2cccc(F)c2c(=O)c1Cc1ccc(Cl)cc1` (tested in a mixture with another compound) gave an inhibition of 5%.
For `COc1ccc2ncc(F)c(CCN3CCC(CNC(=O)C(=O)c4c[nH]c5ccccc45)CC3)c2n1`, the inhibition was -6%.
In the case of `O=C(Nc1ccc(Cn2ncc(N3CCCNCC3)c(Cl)c2=O)cc1)Nc1ccc(-c2ccccc2)cc1`, the inhibition is reported as -2% and 8%.
Work on `CC(=O)N/N=C/[C@H](CCc1ccccc1)NC(=O)[C@H](CC(C)C)NC(=O)c1ccc(OCCN2CCOCC2)cc1` yielded an inhibition of -9%.
